The source of these data is ChEMBL document CHEMBL3988442, “University of Dundee, Small-Polar-MMV Screening Library” (2021).

The target of the assay is T1, Aspartate--tRNA(Asp/Asn) ligase (Mycobacterium tuberculosis (strain ATCC 25618 / H37Rv)) (UniProt P9WFW3).
T1 sequence (whole entry): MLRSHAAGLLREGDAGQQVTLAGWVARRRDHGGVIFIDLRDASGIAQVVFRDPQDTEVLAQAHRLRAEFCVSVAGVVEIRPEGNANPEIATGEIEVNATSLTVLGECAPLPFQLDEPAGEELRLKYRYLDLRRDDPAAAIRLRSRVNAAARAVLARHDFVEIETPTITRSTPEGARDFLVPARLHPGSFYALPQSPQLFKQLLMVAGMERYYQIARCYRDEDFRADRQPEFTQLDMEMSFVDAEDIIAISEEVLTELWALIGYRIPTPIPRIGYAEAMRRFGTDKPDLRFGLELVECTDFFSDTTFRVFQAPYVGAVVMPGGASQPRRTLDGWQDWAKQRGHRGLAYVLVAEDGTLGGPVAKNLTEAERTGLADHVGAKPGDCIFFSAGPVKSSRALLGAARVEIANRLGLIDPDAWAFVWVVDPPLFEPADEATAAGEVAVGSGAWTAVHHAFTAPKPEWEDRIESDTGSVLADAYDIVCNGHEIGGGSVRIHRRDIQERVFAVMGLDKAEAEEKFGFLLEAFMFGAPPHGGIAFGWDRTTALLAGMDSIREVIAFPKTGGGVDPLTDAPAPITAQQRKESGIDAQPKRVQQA
The assay is described as follows: Assay for Asp RNA synthetase-1 from Mycobacterium tuberculosis. The class given is functional. More on the design: scale not given: in the data most compounds retested in dose-response had high values. Particulars: 30 µM.
For `c1ccc(Cc2noc(CNC3CCc4ncnn4C3)n2)cc1` (stereo not given), the Percent Effect was -0.932%.

Consider `CN(C)c1ccc(CN(CCCn2ccnc2)Cc2c[nH]cn2)cc1`, for which the Percent Effect came to 0.194%.

Turning to `COc1ccc(CN2CCc3nc(C4CCCCN4C)ncc3C2)cc1` (stereo not given), the Percent Effect is 3.22%.

For `CC(NC(N)=O)C(=O)N1CCCN(Cc2nccn2C(C)C)CC1` (stereo not given), the Percent Effect was found to be 0.509%.

Regarding `CC(=O)Nc1nc(C2CCN(C(=O)c3cccnc3)CC2)cs1`, the Percent Effect was -8.57%.

For `COc1cccc2c1OCC(CNC(=O)CSc1nc(N)n[nH]1)C2` (stereo not given), the Percent Effect came out at 2.1%.

Consider `CCCc1noc(CCC(=O)N2CCCC2c2noc(C3CC3)n2)n1` (stereo not given), for which the Percent Effect was -2.66%.

In the case of `Cc1nc(CN2CCCN(CCOc3cccc(C#N)c3)CC2)no1`, the Percent Effect worked out at 5.09%.

Take `O=C1NCCN1C1CCCN(Cc2nnc(-c3ccc(F)cc3)o2)C1` (stereo not given): the Percent Effect is -2.77%.

In the case of `Cc1cccc(OCCC(=O)N(C)CCC#N)c1C`, the Percent Effect turned out to be 0.839%.

Consider `Cc1ccc(-c2cccc(-c3ccn(CCN4CCCC4)n3)c2)nn1`, for which the Percent Effect is -1.26%.

Regarding `c1csc(-c2nc(CN3CCn4c(nnc4C4CC4)C3)co2)c1`, the Percent Effect was -3.42%.

Turning to `O=C(NCC1CC1)C1CN(C(=O)c2cccc(Cl)c2)CC12CCOCC2` (stereo not given), the Percent Effect stood at 11.9%.

For `O=C(NC[C@]12COC[C@H]1CN(Cc1nccs1)C2)c1ccccc1`, the Percent Effect was -2.56%.

Take `O=C(NCCNc1ncccn1)c1ccc(-c2ccco2)[nH]c1=O`: the Percent Effect worked out at 6.93%.

Turning to `COCCN1CCC(CN(CC2CCCO2)C(=O)COC)CC1` (stereo not given), the Percent Effect is -4.26%.

Consider `CCc1ccc(NC(=O)N2C[C@H]3C[C@H](C(=O)NC)[C@@H](C2)O3)cc1`, for which the Percent Effect was determined as 3.34%.

Take `CCN(CCNC(=O)c1ccccc1Br)C1CC1`: the Percent Effect is -1.24%.

`CC(C)c1csc(C2CCCN(C(=O)Cn3ccccc3=O)C2)n1` (stereo not given): the Percent Effect is -3.63%.

`CCN(Cc1nc2c(cnn2C)c(=O)[nH]1)c1cccc(Cl)c1`: the Percent Effect is 0.461%.

With `Cc1noc(C)c1CNCC1CCN(CC(O)c2ccccc2)CC1` (stereo not given), the Percent Effect was -1.06%.

Take `CN(C)C(=O)c1ccc2c(c1)N(C)C(CC(=O)NC(C)(C)CO)CO2` (stereo not given): the Percent Effect came out at 1.87%.

For the compound `Cn1ccnc1CN1CCCCC1Cn1cccn1` (stereo not given), the Percent Effect came to 2.66%.

With `CN(C)C(=O)Cc1nc(CN2CCOC(Cn3cccn3)C2)cs1` (stereo not given), the Percent Effect is -3.5%.

For the compound `OC(CN1CCN(c2ncccn2)CC1)c1cccc(F)c1` (stereo not given), the Percent Effect is -3.26%.

Take `Cn1cc(-c2cnc(N3CCOCC3)nc2)cc1C(=O)NCCO`: the Percent Effect is 8.57%.

In the case of `COc1ccccc1Oc1ncccc1CNC(=O)C(C)N1CCCC1` (stereo not given), the Percent Effect was -0.0279%.

With `CCn1cc(CN(C)S(=O)(=O)c2cnn(CC)c2C)c(C)n1`, the Percent Effect was -3.81%.

For the compound `CC(C)(C)c1cnc(CN2CCC[C@H]2CO)o1`, the Percent Effect was -4.22%.

With `Cc1cc(C)c(CNC(=O)N(C)CC2CCCCO2)c(=O)[nH]1` (stereo not given), the Percent Effect came to 2.7%.

On to `Cc1cc(=O)[nH]c(NCCNC(=O)C(c2ccc(F)cc2)N(C)C)n1` (stereo not given), for which the Percent Effect is -2.14%.

As for `Cc1nn(C)c(Cl)c1C1CCCN1C(=O)c1cc(Cl)c[nH]1` (stereo not given), the Percent Effect is 1.85%.

On to `Cc1nc(C(=O)N2CCCC(c3cccc(-n4ccnc4)n3)C2)co1` (stereo not given), for which the Percent Effect is -0.67%.

For the compound `NC(=O)C1CCCN(Cc2c(-c3ccco3)[nH]c3ncccc23)C1` (stereo not given), the Percent Effect was 10.6%.

Regarding `CN(C)C(=O)CNC(=O)c1ccc(Cl)cc1F`, the Percent Effect was -6.71%.

For the compound `CC(=O)NC(C)CC(=O)NCc1cccnc1Oc1ccccc1C` (stereo not given), the Percent Effect was -4.43%.

Take `CCOc1ncccc1CNC(=O)Nc1ccc(N(C)C)nc1`: the Percent Effect is 3.77%.

For the compound `COCC(O)CN(C)C(=O)NC1CCN(Cc2ccccn2)CC1` (stereo not given), the Percent Effect was -3.52%.

For `Cc1noc([C@@H]2CC[C@@H]3[C@@H](CCN3S(=O)(=O)c3cccnc3)O2)n1`, the Percent Effect came to 0.127%.

On to `O=C(Nc1nncs1)NC1CCOc2ccccc21` (stereo not given), for which the Percent Effect is 5.22%.
